Data taken from PubChem BioAssay AID588458 (Sanford-Burnham Center for Chemical Genomics, 2011).
Several values for one entry are separate records, joined by “and”; a condition that tells them apart may be missing. Equal entries are not always repeated. The whole screen tested about 360,000 compounds, of which about 3,000 (0.83%) were called active. The sample holds actives, similar compounds and a random draw of the others, so the mix is not that of the screen. Cut-off read from the data, not from the text of the source: active = inhibition above about 50%; inactive = the rest. Some structures have more than one record in an assay (separate samples or runs), and their calls can disagree.

Target: DNA (cytosine-5)-methyltransferase 1 (Homo sapiens) (UniProt P26358)
Test: human DNMT1 methyltransferase inhibitors, primary screen, biochemical, molecular beacon, fluorescence, HinP1I cleavage, uHTS (AID 588458)
Conditions: at 10 µM, stronger effect = higher value

Sequence of DNA (cytosine-5)-methyltransferase 1 (Homo sapiens) (P26358 504-1616 limits assumed): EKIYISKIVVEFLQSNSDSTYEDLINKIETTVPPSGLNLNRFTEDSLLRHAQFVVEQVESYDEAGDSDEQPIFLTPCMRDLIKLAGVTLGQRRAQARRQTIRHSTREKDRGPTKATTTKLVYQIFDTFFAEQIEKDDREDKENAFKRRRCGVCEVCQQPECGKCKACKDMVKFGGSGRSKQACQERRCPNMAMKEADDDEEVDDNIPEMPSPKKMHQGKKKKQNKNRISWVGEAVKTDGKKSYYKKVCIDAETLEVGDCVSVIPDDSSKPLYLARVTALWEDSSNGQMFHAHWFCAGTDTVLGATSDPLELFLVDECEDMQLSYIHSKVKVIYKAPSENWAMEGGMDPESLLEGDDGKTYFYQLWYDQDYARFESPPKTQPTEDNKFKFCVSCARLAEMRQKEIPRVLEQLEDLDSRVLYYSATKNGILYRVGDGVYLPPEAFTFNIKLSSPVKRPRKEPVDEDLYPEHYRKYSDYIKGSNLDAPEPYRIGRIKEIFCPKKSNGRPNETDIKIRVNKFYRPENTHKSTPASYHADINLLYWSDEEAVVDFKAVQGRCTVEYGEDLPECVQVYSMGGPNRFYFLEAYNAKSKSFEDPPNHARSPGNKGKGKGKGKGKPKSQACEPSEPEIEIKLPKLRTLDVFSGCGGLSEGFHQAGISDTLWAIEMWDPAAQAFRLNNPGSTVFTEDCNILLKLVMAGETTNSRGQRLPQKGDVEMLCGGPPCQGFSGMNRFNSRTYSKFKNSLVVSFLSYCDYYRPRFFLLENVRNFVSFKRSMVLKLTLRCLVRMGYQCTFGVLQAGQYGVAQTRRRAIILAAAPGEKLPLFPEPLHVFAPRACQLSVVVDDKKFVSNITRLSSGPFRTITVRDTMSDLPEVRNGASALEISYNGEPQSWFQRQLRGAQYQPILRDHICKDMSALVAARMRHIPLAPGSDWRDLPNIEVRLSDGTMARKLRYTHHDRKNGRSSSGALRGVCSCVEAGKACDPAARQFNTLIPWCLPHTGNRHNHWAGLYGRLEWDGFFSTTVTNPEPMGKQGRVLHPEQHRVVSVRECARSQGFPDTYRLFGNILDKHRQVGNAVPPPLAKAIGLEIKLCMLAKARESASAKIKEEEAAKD

| SMILES | inhibition (reported as % activation of signal) |
| --- | --- |
| Cc1cccc(C)c1NC(=O)C1(C)c2cccc[n+]2CC(=O)N1Cc1cccs1 (stereo not drawn) | -3.99% (inactive) |
| Cn1c(=O)c2[nH]c(NCC3CCCO3)nc2n(-c2ccccc2)c1=O (stereo not drawn) | 3.06% (inactive) |
| Cc1ccc(N=C2NC(=O)/C(=C/C=C/c3ccco3)S2)cc1C | 71.1% (active) |
| COC(=O)CC(=O)N1CCN(c2ccc(Cl)c(Cl)c2)CC1 | -1.96% (inactive) |
| CN(C)/C=C(/C(=O)c1ccc(Cl)cc1)S(=O)(=O)c1ccccc1 | 70% (active) |
| OCC(O)C1OCOC(C(O)CO)C1O (stereo not drawn) | -1.63% (inactive) |
| CC(C)(C)N(Cc1ccccc1)C(=O)c1ccncc1 | 82.6% (active) |
| CC(C)(C)c1ccccc1NC(=O)CN1C(=O)NC2(CCCC2)C1=O | 1.67% (inactive) |
| c1ccc2c(-c3nn4nnnc4c4ccccc34)cccc2c1 | -1.65% (inactive) |
| O=C(OCCO)c1cc(Cl)c(C(=O)OCCO)cc1Cl | -0.85% (inactive) |
| CCOC(=O)C/C(C)=N\Nc1ccc([N+](=O)[O-])cc1[N+](=O)[O-] | 8.42% (inactive) |
| COc1ccccc1-c1oc2ccccc2c1C#CCCCCO | -0.24% (inactive) |
| O=C(NCCN1CCOCC1)c1cc(Sc2cccc(Cl)c2)nc2ccccc12 | -4.33% (inactive) |
| CCCOc1ccc(F)cc1-c1cc(C(=O)Nc2ccc(F)cc2)[nH]n1 | -1.3% (inactive) |
| Cc1ccc(C)c(-c2nnc(NC(=O)CS(=O)(=O)c3ccccc3)o2)c1 | 2.2% (inactive) |
| COc1ccc2[nH]c3nc(SCC(=O)NC4CC4)nnc3c2c1 | 2.16% (inactive) |
| O=C(NCCCN1CCOCC1)c1ccccc1NS(=O)(=O)c1ccc(F)cc1 | 0.01% (inactive) |
| CC(=O)N/C(=N/c1nc(C)cc(C)n1)Nc1ccc(F)cc1F | 0.05% (inactive) |
| C/C(=N\Nc1ccccc1)c1cccs1 | -15% (inactive) |
| CC(C)NC(=O)NC(=O)COC(=O)c1ccc(NC(=O)CC#N)cc1 | -1.52% (inactive) |
| O=C(NCc1ccco1)C1CCCN(S(=O)(=O)c2cnc[nH]2)C1 (stereo not drawn) | -1.66% (inactive) |
| CC1CCN(C2=NC(=O)/C(=C/c3cn[nH]c3-c3ccccc3)S2)CC1 | -3.21% (inactive) |
| CC(=O)OC[C@@H]1CN(Cc2ccccc2)C[C@H](n2cnc3c(NCc4ccco4)ncnc32)O1 | -4.87% (inactive) |
| Oc1c(C(c2cccs2)N2CCN(c3ccc(F)cc3)CC2)sc2ncnn12 (stereo not drawn) | 5.11% (inactive) |
| Cc1cc(C(=O)OCC(=O)NCc2ccco2)c(C)n1-c1ccccc1 | 55.9% (active) |
| COc1ccc(C)cc1N(C(=O)Cn1nnc(-c2ccc(C)o2)n1)C(C(=O)NC1CCCC1)c1ccncc1 (stereo not drawn) | 0.4% (inactive) |
| Cc1ccccc1CN1C[C@@H]2C[C@@H](c3cn(C)nc3-c3ccccc3)N3CCC[C@@]23C1=O | -7.15% (inactive) |

| SMILES | inhibition (reported as % activation of signal) |
| --- | --- |
| CCOC(=O)c1c(NC(=O)Cn2nc(C(F)(F)F)cc2C)sc2c1CCC2 | -22.3% (inactive) |
| O=C(CCN1C(=O)C2C3C=CC(C3)C2C1=O)Nc1ccccc1F (stereo not drawn) | 75.5% (active) |
| CO/N=C(\C(=O)N[C@@H]1C(=O)N2C(C(=O)O)=C(COC(C)=O)CS[C@H]12)c1csc(N)n1 (stereo in doubt) | 20.2% (inactive) and 7.93% (inactive) and 65.2% (active) |
| COCCn1cnnc1SCC(=O)Nc1cccc(S(=O)(=O)N2CCCCC2)c1 | -1.49% (inactive) |
| CC(=O)Nc1ccc(SCC(=O)NC(=O)c2ccc(Cl)cc2)cc1 | 69.8% (active) |
| COc1ccc(Cl)cc1NC(=O)CN(C)C(=O)c1cn(-c2ccccc2)nc1-c1cccs1 | -24.5% (inactive) |
| CCOC(=O)C(NC(=O)CC(C)C)(Nc1sc2c(c1C(N)=O)CCCC2)C(F)(F)F (stereo not drawn) | 85.2% (active) |
| CCN(CC)C(=O)CSc1nnc(-c2ccc(S(=O)(=O)NCc3ccccc3Cl)cc2)o1 | 4.4% (inactive) |
| O=C(NNS(=O)(=O)c1ccccc1C(F)(F)F)c1cc2ncc(C(F)(F)F)cc2s1 | 5.47% (inactive) |
| Cc1noc(C)c1COC(=O)COc1ccc(-c2ccccc2)cc1 | -6.7% (inactive) |
| C=CCn1c(=NC(=O)c2ccc(S(=O)(=O)N3CCCC3)cc2)sc2cc(NC(C)=O)ccc21 | 57.7% (active) |
| CC(Sc1cccc[n+]1[O-])C(=O)Nc1cccc(S(=O)(=O)N2CCOCC2)c1 (stereo not drawn) | 1.02% (inactive) |
| O=C(COC(=O)CNS(=O)(=O)c1ccc(F)c(F)c1F)NC1CCCC1 | 1.29% (inactive) |
| CCCCN(C=O)c1c(CC)nc2c(OCCC3CCCCC3)cccn12 | -6.04% (inactive) |
| O=C(COC(=O)/C=C/c1cccc(Cl)c1)NCCc1ccccc1 | -1.37% (inactive) |
| O=C(NCCc1ccc(F)cc1)c1ccc(S(=O)(=O)N2CCCCC2)cc1 | -2.12% (inactive) |
| C/C(=N\Nc1ccc(S(N)(=O)=O)cc1[N+](=O)[O-])c1cccs1 | 51% (active) |
| CCOC(=O)C1CCCN(C(=O)CSc2nnc3nc(C)cc(C)n23)C1 (stereo not drawn) | 0.98% (inactive) |
| Cc1ccc2[nH]c(=O)c(CN3CCCCC3)c(-c3ccccc3)c2c1 | -7.9% (inactive) |
| O=C(OCC(=O)N1CCCC1=O)c1cc(S(=O)(=O)N2CCOCC2)ccc1Cl | 0.37% (inactive) |
| CCOc1cccc(/C=N/N2C(=O)CSC2=S)c1O | -12.4% (inactive) |
| CCc1ccc(NC(=O)C(=O)NNC(=O)c2cccs2)cc1 | 1.5% (inactive) |
| COc1cccc2cc(C(C)N(CCCN3CCOCC3)C(=O)Nc3ccc(Cl)cc3)oc12 (stereo not drawn) | 0.19% (inactive) |
| COc1ccc2c(c1)c(=O)c(C(=O)c1ccc(Cl)cc1)cn2CC(=O)Nc1ccc(F)cc1 | 59.8% (active) |
| O=C(CN1CCCSc2ccccc21)N1CCN(S(=O)(=O)c2ccccc2)CC1 | -0.81% (inactive) |
| COC(=O)c1ccc(COc2ccc(/C=C/C(=O)c3ccc(OC)c(CSCC(=O)O)c3)cc2OC)cc1 | 11.9% (inactive) |
